Measurements published in PubChem BioAssay (EPA / NIEHS).
Where “and” joins values, the source holds several entries; their conditions need not be identical. Equal entries are not always repeated. The source holds several records for some structures; these can differ, active in one and inactive in another. Calls of active or inactive are those of the source. The calls were made as follows: active = hit-call score of the fitted dose curve at least 0.9, where 1 is the maximum; inactive = score below 0.9.

Tests used:
[1] = read-out: C-C motif chemokine 2 (Homo sapiens) (UniProt P13500); test: BSK_KF3CT_MCP1: BioMAP Diversity Plus: KF3CT Assay for Monocyte Chemoattractant Protein 1 (MCP1/CCL2) Biomarker Activity (AID 2283073); details: primary human keratinocytes with fibroblasts; actives raise or lower the signal
Procedure, shortened: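 Keratinocytes and foreskin fibroblasts were co-cultured, dosed with chemical, and sampled 24 h later. MCP-1 was quantified by ELISA, and the endpoint was analyzed with bidirectional fitting using DMSO as negative control.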

[2] = read-out: Matrix Metallopeptidase 9 (MMP9), MMP9 (gene 4318); test: BSK_KF3CT_MMP9: BioMAP Diversity Plus: KF3CT Assay for Matrix Metallopeptidase 9 (MMP9) Biomarker Activity (AID 2283074); details: primary human keratinocytes with fibroblasts; actives raise or lower the signal;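 as to AC50: MMP9 protein level quantified by ELISA in the co-culture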
Procedure, shortened: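 ELISA read-out of MMP-9 at 24 h post-dosing in a co-culture of human skin keratinocytes and foreskin fibroblasts. Gain or loss of signal was fitted in both directions against DMSO.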

[3] = read-out: urokinase plasminogen activator (uPA), PLAU (gene 5328); test: BSK_KF3CT_uPA: BioMAP Diversity Plus: KF3CT Assay for urokinase plasminogen activator (uPA) Biomarker Activity (AID 2283075); details: primary human keratinocytes with fibroblasts; actives raise or lower the signal
Procedure, shortened: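 Skin co-culture (keratinocytes + foreskin fibroblasts), human primary; 24 h post-dose; uPA by ELISA; gain/loss fit vs DMSO baseline.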

[4] = read-out: CD40, CD40 (gene 958); test: BSK_LPS_CD40: BioMAP Diversity Plus: LPS Assay for CD40 Biomarker Activity (AID 2283076); details: primary human HUVEC with PBMC; actives raise or lower the signal
Procedure, shortened: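 CD40 signal, measured by ELISA, is fitted in both directions relative to DMSO vehicle. The system is an LPS-driven human vascular primary co-culture of endothelial cells and PBMC, sampled 24 h after compound addition.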

[5] = read-out: E-selectin (Homo sapiens) (UniProt P16581); test: BSK_LPS_Eselectin: BioMAP Diversity Plus: LPS Assay for Eselectin Biomarker Activity (AID 2283077); details: primary human HUVEC with PBMC; actives raise or lower the signal
Procedure, shortened: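 Signal of E-selectin, detected by ELISA, served as the endpoint; cells were umbilical vein endothelium with PBMC, read 24 h after treatment. DMSO defined baseline, and both increases and decreases were fitted.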

[6] = read-out: Interleukin-8 (IL8), CXCL8 (gene 3576); test: BSK_LPS_IL8: BioMAP Diversity Plus: LPS Assay for Interleukin-8 (IL8) Biomarker Activity (AID 2283078); details: primary human HUVEC with PBMC; actives raise or lower the signal
Procedure, shortened: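 Endothelial cells and PBMC from human donors are co-cultured, treated with chemicals and LPS, then assayed for IL-8 by ELISA after 24 h. Parallel SRB staining (0.1% SRB after 10% TCA fixation, 560 nm) flags cytotoxicity.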

[7] = BSK_LPS_SRB: Viability Assessment in the BioMAP Diversity Plus: LPS Assay (AID 2283079); details: primary human HUVEC with PBMC;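 also: total protein by sulforhodamine B absorbance as a cytotoxicity measure; measured one day after compound addition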
Procedure, shortened: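 Overt cytotoxicity was gauged by sulforhodamine B total-protein staining in a primary human vascular endothelial and mononuclear cell co-culture 24 h post-dosing. Activity was fitted in both directions relative to DMSO.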

[8] = read-out: Interleukin-1 alpha (IL1a), IL1A (gene 3552); test: BSK_LPS_IL1a: BioMAP Diversity Plus: LPS Assay for Interleukin-1 alpha (IL1a) Biomarker Activity (AID 2283080); details: primary human HUVEC with PBMC; actives raise or lower the signal
Procedure, shortened: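 Measured: IL-1 alpha via ELISA at 24 h in LPS-activated human umbilical vein endothelium–PBMC co-culture. Baseline: DMSO, bidirectional fitting.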

[9] = read-out: Monocyte Chemoattractant Protein-1 (MCP1), CCL2 (gene 6347); test: BSK_LPS_MCP1: BioMAP Diversity Plus: LPS Assay for Monocyte Chemoattractant Protein-1 (MCP1) Biomarker Activity (AID 2283081); details: primary human HUVEC with PBMC; actives raise or lower the signal;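 as to AC50: secreted MCP-1 protein quantified by ELISA in culture supernatant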
Procedure, shortened: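 LPS-stimulated HUVEC/PBMC co-culture; chemical, 24 h; MCP-1 by ELISA; bidirectional fit vs DMSO; cytotoxicity via SRB (0.1% stain, 10% TCA fix, 560 nm) in parallel wells.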

[10] = BSK_LPS_PGE2: BioMAP Diversity Plus: LPS Assay for Prostaglandin E2 (PGE2) Biomarker Activity (AID 2283082); details: primary human HUVEC with PBMC; actives raise or lower the signal;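 as to AC50: secreted prostaglandin E2 measured by ELISA in LPS-stimulated co-culture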
Procedure, shortened: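 PGE2 release measured by ELISA in an LPS-activated co-culture of human umbilical vein endothelial cells and peripheral blood mononuclear cells, read at 24 h post-dosing. DMSO served as baseline for bidirectional curve fitting.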

Measured: AC50

E-selectin (Homo sapiens), sequence (P16581 whole entry, looked up): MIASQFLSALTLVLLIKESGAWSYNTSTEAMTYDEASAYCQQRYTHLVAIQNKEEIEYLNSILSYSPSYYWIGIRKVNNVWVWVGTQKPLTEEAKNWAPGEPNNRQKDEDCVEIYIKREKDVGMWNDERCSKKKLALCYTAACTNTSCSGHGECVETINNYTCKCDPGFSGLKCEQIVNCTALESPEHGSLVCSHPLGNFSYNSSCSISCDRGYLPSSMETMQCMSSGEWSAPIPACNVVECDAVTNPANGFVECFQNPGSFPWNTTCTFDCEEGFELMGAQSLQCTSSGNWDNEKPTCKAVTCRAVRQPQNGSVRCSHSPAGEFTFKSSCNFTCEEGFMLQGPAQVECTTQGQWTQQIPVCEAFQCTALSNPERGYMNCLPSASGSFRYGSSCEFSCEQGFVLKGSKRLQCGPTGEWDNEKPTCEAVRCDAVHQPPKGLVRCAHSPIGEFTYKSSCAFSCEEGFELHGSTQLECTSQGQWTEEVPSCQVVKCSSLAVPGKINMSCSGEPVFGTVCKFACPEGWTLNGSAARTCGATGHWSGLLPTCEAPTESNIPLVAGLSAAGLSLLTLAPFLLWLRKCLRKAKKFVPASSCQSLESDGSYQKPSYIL

Cc1[nH]cnc1C[C@H]1CCc2c(C)c3ccccc3n2C1=O
active: [4] 27.8 µM | [6] 24.3 µM | [7] 26.2 µM | [9] 27 µM
not listed: [10]
inactive: all other assays above

O=c1n(CC2CO2)c(=O)n(CC2CO2)c(=O)n1CC1CO1 (centres undefined)
inactive: [1] | [3] | [8]
active: [2] 20 µM | [4] 16.3 µM | [5] 20 µM | [6] 10.8 µM | [7] 12.2 µM | [9] 19.5 µM

CCc1cc(SCc2sc(-c3ccc(C(F)(F)F)cc3)nc2CN2CCN(c3ccc(OC)cc3)CC2)ccc1OCC(=O)O
active: [1] 4.26 µM | [2] 4.08 µM | [3] 5.22 µM | [4] 6.6 µM | [5] 14.8 µM | [6] 33.6 µM | [7] 13.4 µM | [8] 30.6 µM | [9] 12.3 µM

O=c1[nH]c2ccc(S(=O)CCN3CCC(Cc4ccc(F)cc4)CC3)cc2o1 (centres undefined)
not listed: [10]
inactive: all other assays above

CCC(C)(C)C(=O)O[C@H]1C[C@@H](C)C=C2C=C[C@H](C)[C@H](CC[C@@H]3C[C@@H](O)CC(=O)O3)[C@H]21
inactive: [6]
active: [1] 36.9 µM | [2] 31.6 µM | [3] 31.2 µM | [4] 6.52 µM | [5] 0.168 µM | [7] 4.75 µM | [8] 1.28 µM | [9] 30.5 µM

CCCCCCCCO
not listed: [10]
inactive: all other assays above

CCCC(=O)OCC
not listed: [10]
inactive: all other assays above

CN(C)c1ccc(N=NS(=O)(=O)O)cc1
not listed: [10]
inactive: all other assays above

CC(C)CCCCCCOC(=O)c1ccc(C(=O)OCCCCCCC(C)C)c(C(=O)OCCCCCCC(C)C)c1
not listed: [10]
inactive: all other assays above

COC(=O)CC(=O)OC
not listed: [10]
inactive: all other assays above

CCOC(=O)CC(CC(=O)OCC)(OC(C)=O)C(=O)OCC
not listed: [10]
inactive: all other assays above

CC(C)=CCC/C(C)=C/CO
not listed: [10]
inactive: all other assays above

C1N2CN3CN1CN(C2)C3
not listed: [10]
inactive: all other assays above

CC(=O)c1ccc2c(c1)[C@H](NC(=O)c1ccc(F)cc1)[C@@H](O)C(C)(C)O2
not listed: [10]
inactive: all other assays above

CCOC(=O)COc1ccc2c(c1)CC(NCC(O)c1cccc(Cl)c1)CC2 (centres undefined)
inactive: [1] | [2] | [3] | [5]
active: [4] 29 µM | [6] 27.4 µM | [7] 28.4 µM | [8] 18.3 µM | [9] 29.2 µM

CCCN(C1CCN(C(=O)C2CCNCC2)CC1)[C@@H]1CCc2ccc(OC)cc2C1
not listed: [10]
inactive: all other assays above

O=C(O)CC(O)C(=O)O (centres undefined)
not listed: [10]
inactive: all other assays above

C=CC(=C)CCC=C(C)C
not listed: [10]
inactive: all other assays above

Cn1c(=O)c2c(ncn2C)n(C)c1=O
not listed: [10]
inactive: all other assays above

O=C(O)c1cc(N=Nc2ccc(S(=O)(=O)Nc3ccccn3)cc2)ccc1O
not listed: [10]
inactive: all other assays above

Cn1cnc([N+](=O)[O-])c1Sc1ncnc2nc[nH]c12
inactive: [1] | [2] | [3] | [4] | [5] | [6] | [7] | [8] | [9] | [10]
active: [4] 26.9 µM and 4.17 µM

CNCc1ccc(NC(=O)c2c[nH]c3c2C(=O)CCC3)cc1
not listed: [10]
inactive: all other assays above

CCCCCCCCCCCCCCCO
active: [4] 33.6 µM | [6] 31.1 µM | [7] 31.7 µM | [8] 31.9 µM
not listed: [10]
inactive: all other assays above

CC(C)(O)c1coc(S(=O)(=O)NC(=O)Nc2c3c(cc4c2CCC4)CCC3)c1
active: [6] 0.148 µM
not listed: [10]
inactive: all other assays above

CCCCC(CC)COC(=O)c1ccc(C(=O)OCC(CC)CCCC)cc1 (centres undefined)
not listed: [10]
inactive: all other assays above

O=C(O)c1cccc(Oc2ccccc2)c1
not listed: [10]
inactive: all other assays above

O=C1CCC(N2C(=O)c3ccccc3C2=O)C(=O)N1 (centres undefined)
not listed: [10]
inactive: all other assays above

CC/C(=C\C(=N/O)C(N)=O)C(C)[N+](=O)[O-] (centres undefined)
not listed: [10]
inactive: all other assays above

O=P(OC(CCl)CCl)(OC(CCl)CCl)OC(CCl)CCl
not listed: [10]
inactive: all other assays above

CCCCCCCCCCCCc1ccccc1
active: [4] 30.7 µM
not listed: [10]
inactive: all other assays above

C[C@](N)(Cc1ccc(O)c(O)c1)C(=O)O
inactive: all assays above

CCOCCOCCOCCO
inactive: all assays above

CC(C)=CCCC(C)CCO (centres undefined)
inactive: all assays above

NC(=O)NO
not listed: [10]
inactive: all other assays above

CC1=CC(=O)CC(C)(C)C1
inactive: all assays above

O=C1CCCCCN1
inactive: all assays above

COc1ccc2sc(C(=O)Nc3nnn[nH]3)c(OC(C)C)c2c1
active: [1] 16.7 µM | [2] 27 µM | [3] 29.5 µM | [4] 7.18 µM | [5] 23.4 µM | [6] 28.5 µM | [7] 9.83 µM | [8] 13.2 µM | [9] 19.8 µM

CN(C)c1ccc(Cc2ccc(N(C)C)cc2)cc1
active: [6] 20 µM | [10] 5.6 µM
inactive: all other assays above

O=C(CCCCCCCCc1cccnc1)N1CCC(C=C(c2ccccc2)c2ccccc2)CC1
inactive: [10]
active: [1] 16.9 µM | [2] 7.47 µM | [3] 15.7 µM | [4] 8.31 µM | [5] 14.4 µM | [6] 12 µM | [7] 11.7 µM | [8] 9.81 µM | [9] 10.1 µM

CCOc1cccc(-n2cc(C(=O)N3CCN(c4cc(C(=O)O)c5ccccc5c4)CC3)nc2-c2ccc(C)cc2)c1
active: [1] 19.2 µM | [2] 19.7 µM | [3] 31.2 µM | [4] 14.2 µM | [5] 31.3 µM | [6] 27.2 µM | [7] 13.7 µM | [8] 19.2 µM | [9] 30.7 µM | [10] 29.4 µM

Cc1ccc(S(=O)(=O)O)cc1C
not listed: [10]
inactive: all other assays above

O=C1OC(=O)C2C3C=CC(C3)C12 (centres undefined)
inactive: all assays above

Cn1c(=O)cc(Oc2ccc(F)cc2F)c2cnc(NCC(C)(C)O)nc21
active: [5] 3.35 µM | [6] 2.9 µM | [8] 3.97 µM | [9] 3.88 µM | [10] 1.76 µM
inactive: [1] | [2] | [3] | [4] | [7]
